Results filed as inconclusive are left out. Activity calls are given as the source filed them. Calls follow the shape of the dose curve; as a rule, active = well fitted curve in the direction sought with a large enough effect; inconclusive = small, poorly fitted or top-dose-only effect, or another doubt; inactive = no such curve, though single readings can be large; an effect the other way counts as inactive or inconclusive.
Tests used:
[1] = qHTS assay for measurement of the activity of small molecule inhibitors on Zika virus induced Caspase-3 activity in human iPSC derived neural progenitor cells (hNPCs) (AID 1224857); also: nearly all actives have a fitted effect of over 65% in size
Method in brief: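 Pretreat hNPCs with compound 1 h; infect ZIKV 2 FFU/cell; 6 h 37 C, 5% CO2; Caspase-Glo 3/7, 30 min RT; luminescence; normalize to no-virus and virus-only wells.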

[2] = qHTS assay for measurement of the activity of small molecule inhibitors on Zika virus induced Caspase-3 activity in human astrocytoma cells (AID 1224859)
Method in brief: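 Human SNB-19 astrocytoma cells in RPMI 1640 with 10% FBS receive compound one hour ahead of Zika virus at 2 FFU/cell. After 6 h infection, caspase-3/7 activity is detected by Caspase-Glo luminescence.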

[3] = qHTS assay to identify small molecule inhibitors of chordoma cells - UCH-1 (AID 1259355); also: nearly all actives have a fitted effect of over 55% in size
Method in brief: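 Cells (800/well) were seeded and left overnight at 37 C, 5% CO2, then treated with drugs at 15 concentrations plus a combination mix of auranofin, camptothecin, doxorubicin, rubitecan and topotecan. Viability after 48hr was read by CellTiter-Glo luminescence.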

[4] = qHTS assay to identify small molecule inhibitors of chordoma cells - UCH-2 (AID 1259356); also: series mostly up to about 46 µM
[5] = P-glycoprotein substrates identified in KB-8-5-11 adenocarcinoma cell line, qHTS therapeutic library screen (AID 1346987); conditions: outcome: dose series up to 44.5 µM; also: series mostly up to about 44 µM; nearly all actives have a fitted effect of over 65% in size
Method in brief: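 KB-8-5-11: colchicine-selected sub-line of KB-3-1 over-expressing P-gp; assay medium lacked colchicine. 72 h drug exposure at 37 degree C, CellTiter-Glo.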

[6] = NS1 protein of Zika virus - qHTS assay to identify small molecule inhibitors in human HEK 293 cells (AID 1347053); also: series mostly up to about 46 µM; nearly all actives have a fitted effect of over 55% in size
Method in brief: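 HEK 293; 20 h pre-culture, 37 C/5% CO2; cpd 1 h pre-infection; ZIKV MR766, MOI = 0.5, 24 h, 37 C; TR-FRET NS1 readout (two anti-NS1 Abs); norm. to no-virus vs infected.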

[7] = qHTS of pediatric cancer cell lines to identify multiple opportunities for drug repurposing: Primary screen for TC32 cells (AID 1347089); also: nearly all actives have a fitted effect of over 60% in size
Method in brief: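 Luminescent CellTiter-Glo read-out of metabolically active TC32 cells after 48 h compound exposure. Primary: MIPE 11-point, 0.78 nM–46 µM; NPC 8-point, 0.59 nM–46 µM. Confirmatory: 11-point dilutions.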

[8] = qHTS of pediatric cancer cell lines to identify multiple opportunities for drug repurposing: Primary screen for DAOY cells (AID 1347090); also: series mostly up to about 46 µM; nearly all actives have a fitted effect of over 55% in size
Method in brief: (§1)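 Viability measured as metabolically active cells via CellTiter-Glo luminescence following 48 hours of compound exposure, 11-point dilutions in confirmatory testing. 500-1,000 cells/well plated 5 hours before dosing; controls were DMSO and 2.3 µM bortezomib.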

[9] = qHTS of pediatric cancer cell lines to identify multiple opportunities for drug repurposing: Primary screen for SJ-GBM2 cells (AID 1347091)
Method in brief: as §1

[10] = qHTS of pediatric cancer cell lines to identify multiple opportunities for drug repurposing: Primary screen for A673 cells (AID 1347092); also: nearly all actives have a fitted effect of over 45% in size
Method in brief: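 A673 cells (500-1,000 cells/well in growth media) were pre-incubated 5 h at 37 degrees C, then exposed to compounds for 48 h. Viability was read as CellTiter-Glo luminescence; concentration-response curves came directly from the primary screen.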

[11] = qHTS of pediatric cancer cell lines to identify multiple opportunities for drug repurposing: Primary screen for SK-N-MC cells (AID 1347093); also: series mostly up to about 46 µM
Method in brief: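 Metabolically active cells were quantified by ATP-dependent luminescence (CellTiter-Glo, 15 min at room temperature) following 48 h treatment. Cells had been plated at 500-1,000 per well and settled for 5 h beforehand.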

[12] = qHTS of pediatric cancer cell lines to identify multiple opportunities for drug repurposing: Primary screen for NB-EBc1 cells (AID 1347095)
Method in brief: (§2)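 Readout: CellTiter-Glo luminescence, 48 h treatment. Controls DMSO (neutral) and bortezomib 2.3 µM final (positive). Potency and efficacy taken from primary-screen concentration-response curves.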

[13] = qHTS of pediatric cancer cell lines to identify multiple opportunities for drug repurposing: Primary screen for U-2 OS cells (AID 1347096); also: nearly all actives have a fitted effect of over 50% in size
Method in brief: (§3)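 Viability after 48 h compound treatment at 37C, 500-1,000 cells/well, read as ATP luminescence with CellTiter-Glo. Primary screens used 11-point (MIPE, 0.78 nM-46 µM) or 8-point (NPC, 0.59 nM-46 µM) final concentrations; follow-up screens used 11-point dilutions.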

[14] = qHTS of pediatric cancer cell lines to identify multiple opportunities for drug repurposing: Primary screen for Saos-2 cells (AID 1347097); also: nearly all actives have a fitted effect of over 40% in size
Method in brief: as §2

[15] = qHTS of pediatric cancer cell lines to identify multiple opportunities for drug repurposing: Primary screen for NB1643 cells (AID 1347099); also: nearly all actives have a fitted effect of over 50% in size
Method in brief: as §2

[16] = qHTS of pediatric cancer cell lines to identify multiple opportunities for drug repurposing: Primary screen for LAN-5 cells (AID 1347100)
Method in brief: as §3

[17] = qHTS of pediatric cancer cell lines to identify multiple opportunities for drug repurposing: Primary screen for SK-N-SH cells (AID 1347098); also: nearly all actives have a fitted effect of over 65% in size
Method in brief: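 Cells (500-1,000/well) rested 5 h, then received compounds for 48 h; metabolically active cells were measured by CellTiter-Glo luminescence. Final concentrations spanned up to 46 µM (MIPE, 11-point) or 0.59 nM-46 µM (NPC, 8-point) in primary screens, 11-point in follow-ups.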

[18] = qHTS of pediatric cancer cell lines to identify multiple opportunities for drug repurposing: Primary screen for BT-37 cells (AID 1347094); also: series mostly up to about 57 µM
Method in brief: as §2

Measured: Potency

C[C@@H]1O[C@@H](OC[C@H]2O[C@@H](Oc3c(-c4ccc(O)c(O)c4)oc4cc(O)cc(O)c4c3=O)[C@H](O)[C@@H](O)[C@@H]2O)[C@H](O)[C@H](O)[C@H]1O
not listed: [17] | [18]
inactive: all other assays above

COCC(=O)Nc1c(I)c(C(=O)NCC(O)CO)c(I)c(C(=O)N(C)CC(O)CO)c1I (stereo not given)
not listed: [13] | [15] | [18]
inactive: all other assays above

CNCc1ccccc1
not listed: [11] | [17] | [18]
inactive: all other assays above

COC(=O)c1cccnc1
not listed: [17] | [18]
inactive: all other assays above

OC[C@@H](O)[C@@H](O)[C@H](O)[C@H](O)CO
not listed: [11] | [13] | [14]
inactive: all other assays above

CN/C(=C\[N+](=O)[O-])NCCSCc1csc(CN(C)C)n1
not listed: [11] | [13] | [18]
inactive: all other assays above

CC(C)c1cc2c(cc1S(=O)(=O)O)[C@@]1(C)CCC[C@@](C)(C(=O)O)[C@@H]1CC2
not listed: [17] | [18]
inactive: all other assays above

O=C(/C=C/c1ccc(O)c(O)c1)O[C@@H]1C[C@@](OC(=O)/C=C/c2ccc(O)c(O)c2)(C(=O)O)C[C@@H](O)[C@@H]1O
not listed: [11]
inactive: all other assays above

CCCCC1(COC(=O)CCC(=O)O)C(=O)N(c2ccccc2)N(c2ccccc2)C1=O
not listed: [11] | [15]
inactive: all other assays above

CC[C@H](C)[C@H](N)C(=O)O
not listed: [11]
inactive: all other assays above

Cc1cc(OI)c(C(C)C)cc1-c1cc(C(C)C)c(OI)cc1C
not listed: [9]
inactive: all other assays above

OCC(O)CS (stereo not given)
not listed: [11] | [17]
inactive: all other assays above

O=C(O)CCC(=O)O
not listed: [11] | [17] | [18]
inactive: all other assays above

O=C(O)Cc1ccc(CCNS(=O)(=O)c2ccc(Cl)cc2)cc1
not listed: [11]
inactive: all other assays above

C/C=C1\[C@H]2C=C(C)C[C@]1(N)c1ccc(=O)[nH]c1C2
not listed: [11] | [15]
inactive: all other assays above

FC(F)(F)C(Cl)Br (stereo not given)
not listed: [11] | [14]
inactive: all other assays above

— PubChem BioAssay (NCATS)
